# Inconclusive results are not listed. Unmarked numbers belong to inactive results. Activity calls are given as the source filed them. Calls follow the shape of the dose curve; as a rule, active = well fitted inhibition curve with a large enough effect; inconclusive = small, poorly fitted or top-dose-only effect; inactive = no such curve, though single readings can be large or run the other way.
# Assay: qHTS Screen of the MIPE 4.0 Collection Against Ewings Sarcoma (EW8) (AID 1259255); also: nearly all actives have a fitted effect of over 35% in size;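 as to viability: 100% = DMSO-treated cells and 0% = medium-only wells without cells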
# Settings: EW8 Ewing sarcoma viability, CellTiter-Glo, 48 h; series mostly up to 45.8 µM; viability: at the top concentration
# Description: There is a large unmet medical need for treatments for Ewing sarcoma, a pediatric sarcoma. We sought to identify compounds that inhibited Ewing sarcoma cells in vitro with the goal to then test promising drugs in two drug combinations in vitro to look for synergistic drug combinations. Promising combinations would then proceed to additional validation, including in vivo testing.
# Using the NCATS developed oncology compound library called the Mechanism of Interrogation Plate (MIPE), four Ewing sarcoma cell lines were evaluated (TC32, TC71, RDES, EW8). Compounds, in a 12-point titration series, were incubated with cells for 48 hours and the read out was cell viability (CellTiter-Glo from Promega). These initial experiments were used to select appropriate concentrations of each single agent for subsequent two-drug matrix combinations such that the concentrations in the matrices would span both activity and non-activity.
# Cells, in the log phase of growth, were seeded in 5 uL of RPMI plus 5% FBS, […] L-glutamine, 100 U/ml penicillin and 100 ug/ml streptomycin into 1536-well solid-bottom white tissue culture treated Greiner Bio One Plates (789173-F) using a MultiDrop Combi (Thermofisher Scientific) dispenser and a small sterile cassette. One column was media alone to be used as a :"no cells" control. The plates were then covered with sterilized stainless steel gasketed lids from Kalypsys. After allowing cells to attach for 4 hours, 23 nL of test compound or control (negative control DMSO and positive control 9.2 uM Bortezomib-final) were added from a 1536-well polypropylene compound source plate to each well using a 1536 head pin tool from Kalypsys. Cells were then incubated for 48 hours at 37C, 95% relative humidity and 5% CO2. After 48 hours, plates were removed from the incubator and 3 uL of CellTiter-Glo (Promega) was added using an Aurora Flying Reagent Dispenser Bioraptor. Plates were incubated at room temperature for 10 minutes prior to reading the luminescence on the Viewlux (PerkinElmer). The relative luciferase units are used to calculate the percent activity using the activity of DMSO in the cells and no cells columns for normalization of no inhibition and full inhibition respectively.
# Potency is read from the fitted curve at half-maximal effect.
SMILES,Potency,viability
O=c1[nH]nc(OCCCc2ccc(Cl)cc2)c(NCc2cccnc2)c1Br,13.2 µM (active),–
NC(=O)c1ncn([C@@H]2O[C@H](CO)[C@@H](O)[C@@H]2O)n1,–,119%
Cc1cc(OCCCS(C)(=O)=O)cc(C)c1-c1cccc(COc2ccc3c(c2)OC[C@H]3CC(=O)O)c1,20.9 µM (active),–
CN1CCc2c(n(Cc3ccc(C(=O)NO)cc3)c3ccccc23)C1,16.6 µM (active),–
CN1[C@H]2CC[C@H]1CC(OC(=O)c1c[nH]c3ccccc13)C2 (stereo not given in full),4.18 µM (active),–
COc1cc([C@@H]2c3cc4c(cc3[C@@H](O[C@@H]3O[C@@H]5CO[C@@H](C)O[C@@H]5[C@H](O)[C@@H]3O)[C@H]3COC(=O)[C@H]23)OCO4)cc(OC)c1O,0.148 µM (active),–
O=C(O)c1nc(=O)[nH]c(=O)[nH]1,–,102% [at 23.2 µM]
COc1nccc(-c2c(-c3ccc(F)cc3)ncn2C2CCC(O)CC2)n1 (stereo not given),–,106%
O=[N+]([O-])c1ccc(Nc2ccccc2-c2ccccc2)c2nonc12,–,96.8%
CC1(C)[C@H]2CC[C@]3(C)[C@@H](C(=O)C=C4[C@@H]5C[C@@](C)(C(=O)O)CC[C@]5(C)CC[C@]43C)[C@@]2(C)CC[C@@H]1O,–,110%
CNC(=O)c1cc(COc2nnc(Nc3ccc(Cl)cc3)c3ccoc23)ccn1,–,114%
CN1C(=O)C(Cc2c[nH]c3ccccc23)NC1=S (stereo not given),–,115%
Cc1cnc(-c2cc(N3CCN(C(=O)CCS(C)(=O)=O)CC3)ncc2Cl)c(C)c1,–,103%
O=c1[nH]c(=O)n([C@H]2C[C@@H](O)[C@@H](CO)O2)cc1C(F)(F)F,3.32 µM (active),–
C[C@H](CCC(=O)O)[C@H]1CC[C@H]2[C@H]3[C@@H](CC[C@]12C)[C@@]1(C)CC[C@@H](O)C[C@H]1C[C@@H]3O,18.7 µM (active),–
OCCn1cc(-c2ccc3c(c2)CCC3=NO)c(-c2ccncc2)n1,–,94.4%
N[C@@H](CC(=O)N1CCn2c(nnc2C(F)(F)F)C1)Cc1cc(F)c(F)cc1F,18.7 µM (active),–
COC(=O)Nc1ccc(-c2nc(N3CCOCC3)c3cnn(C4CCN(C(=O)OC)CC4)c3n2)cc1,0.148 µM (active),–
CCCCCCCCCCCCCC(=O)N[C@H](CO)[C@H](O)c1ccc([N+](=O)[O-])cc1,–,104%
CC(C)(OCc1nn(Cc2ccccc2)c2ccccc12)C(=O)O,–,88%

SMILES,Potency,viability
CC(C)(C)c1nc(-c2cccc(NS(=O)(=O)c3c(F)cccc3F)c2F)c(-c2ccnc(N)n2)s1,18.7 µM (active),–
CC[C@H](C)C(=O)O[C@H]1C[C@H](O)C=C2C=C[C@H](C)[C@H](CC[C@@H](O)C[C@@H](O)CC(=O)O)[C@H]21,–,108%
CCN1CCC(n2cc(CNc3cc(Cl)c4ncc(C#N)c(Nc5ccc(F)c(Cl)c5)c4c3)nn2)CC1,20.9 µM (active),–
CN(C)N=Nc1nc[nH]c1C(N)=O,–,90.3%
Clc1ccc(C2(c3ccc(-c4cn[nH]c4)cc3)CCNCC2)cc1,23.5 µM (active),–
CC[C@H](C=C[C@@H](C)[C@H]1CC[C@H]2[C@@H]3CC=C4C[C@@H](O)CC[C@]4(C)[C@@H]3CC[C@]12C)C(C)C,–,103% [at 23.2 µM]
NC[C@H]1O[C@H](O[C@@H]2[C@@H](O)[C@@H](O[C@H]3O[C@H](CO)[C@@H](O)[C@H](N)[C@@H]3O)[C@H](N)C[C@@H]2N)[C@H](O)[C@@H](O)[C@H]1O,–,102%
Cc1cn([C@@H]2C[C@@H](O)[C@H](CO)O2)c(=O)[nH]c1=O,–,100%
CCNC(=O)Nc1ccc(Oc2ncnc(N)c2C=NOC)cc1Cl,8.33 µM (active),–
NS(=O)(=O)c1cc(Cl)c(Cl)c(S(N)(=O)=O)c1,–,106%
C=C1[C@H](n2cnc3c(=O)[nH]c(N)nc32)C[C@H](O)[C@H]1CO,13.2 µM (active),–
N#CC(=C1Nc2ccccc2S1)c1ccnc(OCc2ccc(CN3CCOCC3)cc2)n1,5.26 µM (active),–
CCOC(=O)c1c(CSc2ccccc2)n(C)c2cc(Br)c(O)c(CN(C)C)c12,20.9 µM (active),–
CC(C)c1onc(-c2c(Cl)cccc2Cl)c1COc1ccc(C=Cc2cccc(C(=O)O)c2)c(Cl)c1,–,93.2%
COc1cc2c(cc1Cc1cccc(Cl)c1F)c(=O)c(C(=O)O)cn2[C@H](CO)C(C)C,23.5 µM (active),–
CN(C)c1ccc(-c2nc3ncc(Cl)c(N4CCN(CC(=O)Nc5nccs5)CC4)c3[nH]2)cc1,16.6 µM (active),–
CCC(c1ccc(O)cc1)C(CC)c1ccc(O)cc1 (stereo not given),1.87 µM (active),–
O=C(O)Cc1cccc(OCCCN(Cc2cccc(C(F)(F)F)c2Cl)CC(c2ccccc2)c2ccccc2)c1,20.9 µM (active),–
COC(=O)[C@H](c1ccccc1Cl)N1CCc2sccc2C1,–,124%
CCCCC(F)(F)[C@@]1(O)CC[C@H]2[C@H](CC(=O)[C@@H]2CCCCCCC(=O)O)O1,3.32 µM (active),–

# Source: PubChem BioAssay (NCATS)
